Measurements from PubChem BioAssay (EPA / NIEHS).
Some compounds were tested as several samples or in several runs, with calls that do not always agree. Active and inactive are the calls of the source. How the source made its calls: active means hit-call score of the fitted dose curve at least 0.9, where 1 is the maximum; inactive means score below 0.9.

Key:
[1] = ATG_CRE_CIS: Attagene CIS-FACTORIAL HepG2 Assay for human cAMP Responsive Element (CRE) binding protein 3 (AID 2282926); conditions: HepG2 CRE cis-reporter, Attagene multiplexed mRNA; actives raise or lower the signal
In short: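 HepG2 cells transiently transfected with cis-element-driven multiple reporter transcription units; CRE reporter mRNA measured 24 h after dosing by RT-PCR, 6-FAM labelling, HpaI digestion and capillary electrophoresis. Bidirectional fit versus DMSO baseline.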

[2] = molecular target: CCAAT/enhancer-binding protein beta (Homo sapiens) (UniProt P17676); assay: ATG_C_EBP_CIS: Attagene CIS-FACTORIAL HepG2 Assay for human CCAAT/Enhancer Binding Protein (C/EBP) beta (AID 2282927); conditions: HepG2 Attagene cis-factorial transcription factor reporter; actives raise or lower the signal
In short: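 Endogenous C/EBPb-driven reporter transcripts measured in transfected human HepG2 cells at 24 h via RT-PCR and capillary electrophoresis of labelled fragments. Activity fitted in both directions relative to DMSO baseline.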

[3] = ATG_CMV_CIS: Attagene CIS-FACTORIAL HepG2 Assay for human CMV (Internal Marker) (AID 2282928); conditions: HepG2 CMV promoter reporter, transcription factor profiling; actives raise or lower the signal;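 further: endpoint acts as a background internal control marker rather than a target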
In short: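 Endogenous transcription factor activity read in HepG2 via transfected cis-promoter reporter units. After 24 h dosing, reporter mRNA measured by RT-PCR/capillary electrophoresis; gain or loss of signal fit relative to DMSO.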

[4] = ATG_DR4_LXR_CIS: Attagene CIS-FACTORIAL HepG2 Assay for human Liver X Receptor (LXR), DR4 submotif (AID 2282929); conditions: HepG2 Attagene DR4 cis-reporter, mRNA transcription; actives raise or lower the signal
In short: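 The endpoint is DR4-element-driven reporter transcripts after 24 h chemical exposure of transfected HepG2 cells. These were measured via RT-PCR and capillary electrophoresis, and gain or loss of signal was fitted relative to DMSO controls.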

[5] = molecular target: Aryl hydrocarbon receptor (Homo sapiens) (UniProt P35869); assay: ATG_Ahr_CIS: Attagene CIS-FACTORIAL HepG2 Assay for human Aryl Hydrocarbon Receptor (Ahr) (AID 2282930); conditions: HepG2 AhR cis-factorial reporter transcription; actives raise or lower the signal
In short: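 Reporter mRNA levels, quantified by RT-PCR and fluorescent capillary electrophoresis, reflect endogenous AhR transcriptional activity in HepG2 cells carrying transfected cis-promoter reporter constructs. Readout at 24 h post-dose; gain or loss fitted against DMSO baseline.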

[6] = ATG_AP_1_CIS: Attagene CIS-FACTORIAL HepG2 Assay for human Activator Protein 1 (AP-1) (AID 2282931); conditions: HepG2 Attagene cis-factorial AP-1 reporter mRNA; actives raise or lower the signal
In short: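 Readout is reporter transcript level from endogenous transcription factor activity, quantified by RT-PCR with fluorescent primer extension and capillary electrophoresis. Transiently transfected HepG2 cells, 24 h exposure. Curves fitted both directions versus DMSO.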

[7] = ATG_AP_2_CIS: Attagene CIS-FACTORIAL HepG2 Assay for human Activator Protein 2 (AP-2) (AID 2282932); conditions: HepG2 AP-2 cis-reporter, Attagene transcription factor profiling; actives raise or lower the signal
In short: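 Step one: transient transfection of HepG2 with reporter transcription units. Step two: 24 h chemical exposure. Step three: RNA extraction, RT-PCR, labelled fragment analysis by capillary electrophoresis; DMSO serves as baseline.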

[8] = ATG_BRE_CIS: Attagene CIS-FACTORIAL HepG2 Assay for human Bone Morphogenetic Protein (BMP) Response Element (BRE) (AID 2282933); conditions: HepG2 BMP response element reporter, Attagene transcription factor profiling; actives raise or lower the signal
In short: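 HepG2 cells transiently transfected with CIS reporter units (endogenous TF activity, BMP response element), dosed 24 h. Reporter mRNA quantified by RT-PCR, fluorescent labelling and capillary electrophoresis; bidirectional fit vs DMSO baseline.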

[9] = molecular target: Retinoic acid receptor alpha (Homo sapiens) (UniProt P10276); assay: ATG_DR5_RAR_CIS: Attagene CIS-FACTORIAL HepG2 Assay for human Retinoic Acid Receptor Alpha (RARE), DR5 submotif (AID 2282934); conditions: HepG2 Attagene cis-factorial RARE DR5 reporter, mRNA; actives raise or lower the signal;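 on AC50: reporter responds to endogenous RAR alpha beta and gamma in HepG2 not RARA alone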
In short: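 Reporter transcripts from a DR5-regulated unit, measured via RT-PCR plus capillary electrophoresis, reflect endogenous RAR activity in transiently transfected human HepG2 liver cells. Exposure lasted 24 h; gain or loss of signal scored against DMSO.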

[10] = APR_HepG2_CellLoss_72hr: Apredica 72-hour HepG2 Assay for Cell Loss (AID 2282915); conditions: high-content imaging
In short: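 Cell number comes from Hoechst 33342-labelled nuclei, imaged at 20x after 3.7% formaldehyde fixation. Dosing was 0.39–200 uM, ten concentrations in duplicate, 0.5% DMSO final, for 72 h. Bidirectional fit relative to DMSO baseline.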

[11] = APR_HepG2_P-H2AX_72hr: Apredica 72-hour HepG2 Assay for H2AX Phosphorylation (AID 2282916); conditions: imaging, actives raise or lower the signal;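 further: phospho-histone H2A.x immunostain intensity per cell marking DNA damage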
In short: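 Following 72 hr treatment with 0.39–200 uM compound, HepG2 cells were formaldehyde-fixed, permeabilized and stained for phospho-H2A.x; signal was measured by high-content imaging and fitted bidirectionally against DMSO controls.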

[12] = APR_HepG2_MitoMembPot_72hr: Apredica 72-hour HepG2 Assay for Mitochondrial Membrane Potential (AID 2282917); conditions: imaging, actives raise or lower the signal
In short: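 Membrane potential read by MitoTracker Red CMXRos (250 nM, 30 min, pre-fixation) fluorescence imaging of HepG2 after 72 hr exposure. Ten concentrations, 0.39–200 uM, duplicate wells, 0.5% DMSO; fitted in both directions against DMSO baseline.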

[13] = APR_HepG2_P-H2AX_24hr: Apredica 24-hour HepG2 Assay for H2AX Phosphorylation (AID 2282920); conditions: high-content imaging, actives raise or lower the signal
In short: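 HepG2 cells dosed 24 h at 0.39–200 uM (10 points, duplicate, 0.5% DMSO final). Formaldehyde-fixed and permeabilized, then immunostained for phospho-H2A.x with Hoechst. Fluorescence quantified by high-content imaging, fitted bidirectionally versus DMSO.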

[14] = APR_HepG2_StressKinase_72hr: Apredica 72-hour HepG2 Assay for Stress Kinase (AID 2282921); conditions: HepG2 stress kinase (phospho-c-Jun) imaging, actives raise or lower the signal
In short: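 Fluorescence intensity of Cy3-tagged anti-phospho-c-Jun antibody, quantified per cell from Hoechst-defined nuclei across six images per well, served as the read-out following 72 h exposure (0.39–200 uM, 0.5% v/v DMSO).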

[15] = APR_HepG2_p53Act_72hr: Apredica 72-hour HepG2 Assay for p53 Activation (AID 2282923); conditions: high-content imaging, actives raise or lower the signal;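 further: average cellular p53 protein immunofluorescence intensity in HepG2 cells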
In short: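 HepG2 monolayers receive test compounds in duplicate at ten concentrations (0.39 through 200 uM) for 72 hr. They are then formaldehyde-fixed, antibody-labelled for p53, Hoechst-stained and imaged, with activity fitted bidirectionally versus DMSO.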

[16] = APR_HepG2_StressKinase_24hr: Apredica 24-hour HepG2 Assay for Stress Kinase (AID 2282922); conditions: HepG2 stress kinase (phospho-c-Jun) imaging, actives raise or lower the signal
In short: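 HepG2, 24 hr dosing, 0.39–200 uM in duplicate, 0.5% DMSO; formaldehyde fix (3.7%), 0.5% Triton X-100; anti-phospho-c-Jun + Cy3 secondary, Hoechst counterstain; ArrayScan imaging; bidirectional curve fit vs DMSO baseline.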

[17] = APR_HepG2_NuclearSize_72hr: Apredica 72-hour HepG2 Assay for Nuclear Size (AID 2282925); conditions: high-content imaging, actives raise or lower the signal
In short: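 HepG2; cpd 0.39–200 uM, 10 conc, duplicate; 72 h; DMSO 0.5% v/v; fix 3.7% formaldehyde 30 min RT; Triton permeabilization; Hoechst 2 ug/mL; HCS imaging 20x; nuclear diameter; gain/loss fit vs DMSO.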

Measured: AC50

Sequence of Aryl hydrocarbon receptor (Homo sapiens) (P35869 whole entry, looked up): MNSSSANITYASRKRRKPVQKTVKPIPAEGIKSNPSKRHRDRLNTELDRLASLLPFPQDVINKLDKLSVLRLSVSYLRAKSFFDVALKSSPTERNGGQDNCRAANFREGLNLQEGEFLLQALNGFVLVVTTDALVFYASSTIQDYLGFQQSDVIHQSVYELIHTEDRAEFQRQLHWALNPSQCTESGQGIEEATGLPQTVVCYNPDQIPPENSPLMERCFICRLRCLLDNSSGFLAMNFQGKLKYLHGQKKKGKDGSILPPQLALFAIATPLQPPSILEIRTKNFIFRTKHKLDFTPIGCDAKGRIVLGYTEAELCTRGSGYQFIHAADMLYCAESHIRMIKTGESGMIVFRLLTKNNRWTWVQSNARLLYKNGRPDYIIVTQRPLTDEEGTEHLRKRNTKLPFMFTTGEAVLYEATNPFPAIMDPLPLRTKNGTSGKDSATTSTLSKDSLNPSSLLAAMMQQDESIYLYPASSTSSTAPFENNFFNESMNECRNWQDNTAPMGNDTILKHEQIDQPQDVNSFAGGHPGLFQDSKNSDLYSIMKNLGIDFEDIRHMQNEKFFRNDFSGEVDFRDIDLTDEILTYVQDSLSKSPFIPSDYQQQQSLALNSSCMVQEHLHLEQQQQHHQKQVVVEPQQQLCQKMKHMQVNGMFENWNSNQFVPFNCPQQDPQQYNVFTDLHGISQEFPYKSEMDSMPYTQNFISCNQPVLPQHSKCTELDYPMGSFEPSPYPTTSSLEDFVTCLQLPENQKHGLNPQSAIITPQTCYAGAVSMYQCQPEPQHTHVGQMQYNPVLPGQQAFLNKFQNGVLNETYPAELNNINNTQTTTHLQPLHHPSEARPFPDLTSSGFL
Sequence of CCAAT/enhancer-binding protein beta (Homo sapiens) (P17676 whole entry, looked up, the tested form may be a part): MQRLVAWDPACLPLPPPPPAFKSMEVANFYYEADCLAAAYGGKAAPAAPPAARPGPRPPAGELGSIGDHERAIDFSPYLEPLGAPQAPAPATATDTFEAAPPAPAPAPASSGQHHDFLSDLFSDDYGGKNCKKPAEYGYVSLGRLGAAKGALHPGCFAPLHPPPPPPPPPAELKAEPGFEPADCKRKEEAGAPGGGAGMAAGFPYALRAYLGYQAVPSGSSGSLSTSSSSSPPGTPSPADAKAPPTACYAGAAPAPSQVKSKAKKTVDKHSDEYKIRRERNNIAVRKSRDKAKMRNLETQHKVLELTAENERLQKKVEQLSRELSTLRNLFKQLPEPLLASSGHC
Sequence of Retinoic acid receptor alpha (Homo sapiens) (P10276 whole entry, looked up): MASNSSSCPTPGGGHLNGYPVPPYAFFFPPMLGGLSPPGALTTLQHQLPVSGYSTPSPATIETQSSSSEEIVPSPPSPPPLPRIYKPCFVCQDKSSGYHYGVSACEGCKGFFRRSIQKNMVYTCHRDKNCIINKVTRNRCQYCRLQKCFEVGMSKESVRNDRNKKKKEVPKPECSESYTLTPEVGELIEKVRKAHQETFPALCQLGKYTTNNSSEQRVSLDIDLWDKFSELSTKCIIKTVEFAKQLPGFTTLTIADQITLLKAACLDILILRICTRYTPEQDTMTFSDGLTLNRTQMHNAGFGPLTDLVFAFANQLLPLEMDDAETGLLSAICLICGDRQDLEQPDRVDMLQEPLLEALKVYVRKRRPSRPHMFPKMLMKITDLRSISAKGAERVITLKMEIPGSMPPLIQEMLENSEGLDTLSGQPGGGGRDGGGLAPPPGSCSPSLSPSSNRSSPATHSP

CCCCN(CC)C(=O)SCCC
inactive: [1] | [2] | [3] | [4] | [5] | [6] | [7] | [8] | [9]

CC(=O)c1ccc(-c2ccccc2)cc1
inactive: [1] | [2] | [3] | [4] | [6] | [7] | [8] | [9]
active: [5] 56.5 µM

CNC(=O)Oc1ccc(N(C)C)c(C)c1
inactive: [1] | [2] | [3] | [4] | [5] | [6] | [7] | [8] | [9]

COC(=O)C(F)(F)C(F)(F)OC(F)(C(F)(F)F)C(F)(F)OC(F)=C(F)F (stereo not given)
inactive: [1] | [2] | [3] | [4] | [5] | [6] | [7] | [8] | [9]
active: [4] 20.2 µM | [6] 9.89 µM

C=CC(=O)OCC(CC)(COC(=O)C=C)COC(=O)C=C
active: [3] 12.1 µM | [4] 16.8 µM | [5] 35.9 µM | [6] 113 µM
inactive: [1] | [2] | [7] | [8] | [9]

CCOP(=S)(S)OCC
inactive: [1] | [2] | [3] | [4] | [5] | [6] | [7] | [8] | [9]

O=[N+]([O-])c1cc(Cl)ccc1Cl
inactive: [1] | [2] | [3] | [4] | [5] | [6] | [7] | [8] | [9]

CC(Cl)CN(C)C (stereo not given)
inactive: [1] | [2] | [3] | [4] | [5] | [6] | [7] | [8] | [9]

C=C(C)C(=O)OCC1CO1 (stereo not given)
inactive: [1] | [2] | [3] | [4] | [5] | [6] | [7] | [8] | [9]

Cc1ccc(O)cc1C
not listed: [1] | [6] | [16] | [17]
inactive: all other assays above

O=C(O)C(F)(F)OC(F)(F)C(F)(F)OC(F)(F)C(=O)O
inactive: [1] | [2] | [3] | [4] | [5] | [6] | [7] | [8] | [9]

FC(F)(F)C(F)(C(F)(F)F)C(F)(F)C(F)(F)CC1CO1 (stereo not given)
inactive: [1] | [2] | [3] | [4] | [5] | [6] | [7] | [8] | [9]

CCCCC(CC)COP(=O)(Oc1ccccc1)Oc1ccccc1 (stereo not given)
active: [3] 35.4 µM | [4] 26.1 µM | [5] 17.8 µM | [6] 29.5 µM | [8] 21.4 µM
inactive: [1] | [2] | [7] | [9]

Oc1ccc(I)cc1
inactive: [1] | [2] | [3] | [4] | [5] | [6] | [7] | [8] | [9]

CCCCC(CC)COC(=O)c1c(Br)c(Br)c(Br)c(Br)c1C(=O)OCC(CC)CCCC (stereo not given)
inactive: [1] | [2] | [3] | [4] | [5] | [6] | [7] | [8] | [9]

CC(C)(C)c1ccc(O)cc1
active: [3] 100 µM | [8] 58.1 µM
not listed: [1] | [5] | [6] | [9] | [16] | [17]
inactive: all other assays above

Cc1c([N+](=O)[O-])cc2c(c1[N+](=O)[O-])C(C)(C)CC2(C)C
inactive: [1] | [2] | [4] | [5] | [6] | [7]
active: [3] 100 µM | [8] 100 µM | [9] 2.78 µM

CC(C)(C)c1ccccc1OP(=O)(Oc1ccccc1)Oc1ccccc1
active: [2] 14.8 µM | [3] 100 µM | [4] 27.1 µM | [6] 116 µM
inactive: [1] | [5] | [7] | [8] | [9]

COC(N)=O
inactive: [1] | [2] | [3] | [4] | [5] | [6] | [7] | [8] | [9]

CC(C)CBr
inactive: [1] | [2] | [3] | [4] | [5] | [6] | [7] | [8] | [9]

O=C(O)C1C(C(=O)O)C2(Cl)C(Cl)=C(Cl)C1(Cl)C2(Cl)Cl (stereo not given)
not listed: [5] | [9] | [12]
inactive: all other assays above

COP(=O)(CCC(=O)NCO)OC
inactive: [1] | [2] | [3] | [4] | [5] | [6] | [7] | [8] | [9]

CCN(CC)C1CCCCC1
inactive: [1] | [2] | [3] | [4] | [5] | [6] | [7] | [8] | [9]

O=C(O)C(F)(OC(F)(F)C(F)(F)C(F)(F)F)C(F)(F)F (stereo not given)
inactive: [1] | [2] | [3] | [4] | [5] | [6] | [7] | [8] | [9]

FC(F)(F)c1ccc(Cl)cc1
inactive: [1] | [2] | [3] | [4] | [5] | [6] | [7] | [8] | [9]

Cc1ccc(C(=O)Cl)cc1
inactive: [1] | [2] | [3] | [4] | [5] | [6] | [7] | [8] | [9]

O=S1(=O)OCC2C(CO1)C1(Cl)C(Cl)=C(Cl)C2(Cl)C1(Cl)Cl (stereo not given)
active: [1] 171 µM | [4] 8.33 µM | [9] 171 µM
inactive: [2] | [3] | [6] | [7] | [8]
